Screens as filed in PubChem BioAssay.
Only some compounds are listed: those with a hit (about 1.6% of all), similar ones and a draw of the others.
MOR-DOR inv ag = inverse agonists of MOR-DOR heterodimerization, primary screen, cell-based, luminescence; Mu-type opioid receptor (Homo sapiens) + Delta-type opioid receptor (Homo sapiens), …; cell-based MOR-DOR heterodimer luminescence, inverse agonism; inhibition, % at 9.3 µM; hit rate 0.21% among 340,000; in the data active means inhibition above about 22%, passing the limit was not always enough;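 further: 0% = cells with DMSO and 100% = wells without cells with DMSO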
Target sequence (P35372 whole entry, looked up): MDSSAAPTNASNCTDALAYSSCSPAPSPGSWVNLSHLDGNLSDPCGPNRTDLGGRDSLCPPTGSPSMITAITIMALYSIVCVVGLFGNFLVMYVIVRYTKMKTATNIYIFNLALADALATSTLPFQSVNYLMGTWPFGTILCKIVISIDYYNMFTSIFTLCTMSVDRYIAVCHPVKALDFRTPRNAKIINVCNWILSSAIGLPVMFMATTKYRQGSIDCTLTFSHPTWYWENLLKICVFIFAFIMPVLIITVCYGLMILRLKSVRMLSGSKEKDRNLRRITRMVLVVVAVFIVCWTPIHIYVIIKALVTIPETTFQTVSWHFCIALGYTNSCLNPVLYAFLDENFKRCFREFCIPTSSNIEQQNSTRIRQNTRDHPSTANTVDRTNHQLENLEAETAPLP
Target sequence (P41143 whole entry, looked up): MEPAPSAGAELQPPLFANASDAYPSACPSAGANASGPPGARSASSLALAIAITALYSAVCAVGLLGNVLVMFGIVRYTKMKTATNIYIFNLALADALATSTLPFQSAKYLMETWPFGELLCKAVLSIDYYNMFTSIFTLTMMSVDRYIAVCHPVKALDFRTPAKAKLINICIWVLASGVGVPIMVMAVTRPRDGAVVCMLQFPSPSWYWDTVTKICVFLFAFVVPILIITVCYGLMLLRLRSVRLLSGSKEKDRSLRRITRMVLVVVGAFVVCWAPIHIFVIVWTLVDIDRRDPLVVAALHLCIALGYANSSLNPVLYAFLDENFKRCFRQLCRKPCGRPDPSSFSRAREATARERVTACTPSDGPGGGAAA
HTR5A ag ctr = HTR5A agonists in luminescence cell assay, primary screen, counter-screen for OPRM1-OPRD1 heterodimer agonist project, full-deck HTS; activation, % at 9.3 µM; hit rate 0.61% among 340,000; 5-hydroxytryptamine receptor 5A (Homo sapiens), P47898; cell-based; in the data active means activation mostly above about 9.5%, no sharp cut-off; inactive means mostly below about 7.6%;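 further: 0% = cells with vehicle only and 100% = reference agonist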
MOR-DOR ag = agonists of OPRM1-OPRD1 heterodimerization, primary screen, cell-based, luminescence. cells. activation, % at 9.3 µM. hit rate 0.3% among 340,000; in the data active means activation above about 18%;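 further: 0% = vehicle-treated cells and 100% = reference agonist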
HTR2A ag = mouse Htr2a agonists via beta-arrestin recruitment, primary screen, cell-based, luminescence. hit rate 0.66% among 360,000. activation, % at 7.6 µM. CHO-K1 mHTR2A beta-arrestin complementation; percent of 30 µM serotonin response;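 active means activation above a run cutoff, the mean activation of all tested compounds plus 3 SD, cut at about 14% in these data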;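 further: 0% = plate median of compound wells and 100% = 30 µM serotonin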
HTR5A inv ctr = HTR5A inverse agonists in luminescence cell assay, primary screen, counter-screen for OPRM1-OPRD1 heterodimer inverse agonist project, full-deck HTS; 5-hydroxytryptamine receptor 5A (Homo sapiens), P47898; HTR5A cell line, inverse agonism; inhibition, % at 9.3 µM; hit rate 0.083% among 340,000; in the data active means inhibition mostly above about 23%, no sharp cut-off; inactive means mostly below about 18%;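 further: 0% = cells with DMSO and 100% = no-cell wells with DMSO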
Numbers without * were called inactive; . = no result shown.

SMILES | MOR-DOR inv ag | HTR5A ag ctr | MOR-DOR ag | HTR2A ag | HTR5A inv ctr
COC(=O)CCCC1=CC2=CC(=O)C(C)(OC(=O)c3cccs3)C(=O)C2=CN1c1ccccc1 (stereo not drawn) | -16 | 3 | 3 | 2 | 7
CCc1cccc(C)c1NC(=O)CN(C)C1=NS(=O)(=O)c2ccccc21 | 18 | 1 | -4 | 2 | -2
Cc1ccc(S(=O)(=O)N2CC=C(C(=O)NCc3ccc(F)cc3)CC2)cc1 | -17 | 6 | 3 | 5 | -16
COC(=O)c1c(C(=O)OC)c(-c2ccccc2)n2c1CCC2 | 9 | 0 | -2 | -5 | 2
Cc1ccc2nc(/C(C#N)=C\c3ccc(N4CCOCC4)o3)[nH]c2c1 | -15 | 3 | 3 | 0 | -7
Fc1ccc(Br)cc1C1C=C(c2ccc(Br)s2)Nc2ncnn21 (stereo not drawn) | 1 | 17* | 0 | -1 | 1
Cc1ccc(N(CC(=O)N/N=C/c2cc(C)n(-c3ccccc3)c2C)S(C)(=O)=O)c(C)c1 | 15 | 13* | -4 | -6 | -16
COc1ccc2nc(C)cc(N/N=C/c3ccc(F)cc3)c2c1 | -153 | 8 | 31* | 2 | -29
O=[N+]([O-])c1ccc(C2=Nn3c(Cn4nnc5ccccc54)nnc3SC2)cc1 | -12 | 8 | 2 | 4 | 9
CNC(=O)c1cc2ncc(C(F)(F)F)cc2s1 | 12 | 1 | -2 | -5 | -3
CCOC(=O)C1(CCOC)CCN(Cc2ccc(COC)o2)CC1 | -1 | 12* | 0 | 3 | -5
O=C(OCC(=O)c1ccc[nH]1)c1cncc(Br)c1 | 0 | 4 | 0 | 15* | -10
OCC[C@@H]1C[C@@H](O)[C@H](O)[C@]2(OCCc3ccccc32)O1 | 12 | -1 | -2 | -5 | 0
COCCNC(=O)c1cccc(OC2CCN(Cc3ccccc3C)CC2)c1 | 1 | 8 | 0 | -5 | -4
Nc1nc(N)c2c(ccc3nccc32)[nH]1 | 3 | 12* | -1 | -6 | -42
NC(=S)N/N=C/c1ccc(-c2cc(Cl)c(Cl)cc2Cl)o1 | -27 | 12* | 5 | 7 | -30
CC(C)(C)C1CCc2sc(C(=O)NNC(=O)CCl)cc2C1 (stereo not drawn) | -197 | 57* | 38* | 0 | -163
O=C(Nc1ccc(N2CCOCC2)cc1)NC1CCCCC1 | 5 | 2 | -1 | 15* | 12
Cc1ccc(Cl)cc1-n1c(SCC(=O)NCCC2=CCCCC2)nc2n[nH]c(C)c2c1=N | -10 | 3 | 2 | -3 | 5
COc1ccccc1C1CCN(Cc2ccc(C)cc2)CC1 | 7 | -1 | -2 | -14 | 2
COc1ccc(N(CC(=O)NCCSc2ccccn2)S(=O)(=O)c2ccc(C)cc2)cc1OC | 14 | 14* | -3 | -7 | -9
COc1cc2c(-c3cc(F)cc(F)c3)c(-c3ccsc3)oc(=O)c2cc1OC | 11 | -4 | -2 | 4 | 14
COc1ccccc1CNC(=O)C[C@@H]1C[C@H]2c3cc(N(C)C)ccc3O[C@H]2[C@H](CO)O1 | . | . | . | 2 | .
O=C(NCc1cccnc1)Nc1cccc(Cl)c1Cl | 5 | 2 | -1 | 5 | -13
COc1ccc(C(C)=O)cc1Cn1c(C)c(C(=O)NCc2cccc(C(F)(F)F)c2)sc1=O | . | . | . | 4 | .
SMILES | MOR-DOR inv ag | HTR5A ag ctr | MOR-DOR ag | HTR2A ag | HTR5A inv ctr
COc1cccc(CNc2cccc3cccnc23)c1O | -35 | -1 | 6 | -1 | 6
COc1ccc(NC(=O)c2[nH]c(C)c(C(C)=O)c2C)cc1 | -9 | 12* | 2 | 0 | 2
O=C(COC(=O)c1cccs1)Nc1ccccc1[N+](=O)[O-] | 2 | 5 | 0 | 2 | 2
CC1=CC(=O)C=C(C)C1=NOC(=O)/C=C\c1ccccc1 | -31 | 13* | 4 | -5 | 0
CCOc1ccccc1OCCCC(=O)N1CCN(S(=O)(=O)c2ccc(C)cc2C)CC1 | -17 | -5 | 4 | -1 | 13
CCC1Nc2ncnc(N3CCN(c4ccccc4)CC3)c2N(Cc2ccc(OC)cc2)C1=O (stereo not drawn) | 57* | -16 | -12 | -26 | 52*
